Test [1] can be described thus: ATG_GRE_CIS: Attagene CIS-FACTORIAL HepG2 Assay for human Glucocorticoid Response Elements (GRE) (AID 2282947). The following applies: HepG2 GRE cis-reporter, Attagene multiplex mRNA; actives raise or lower the signal. A digest of the protocol: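 Reporter transcripts read by RT-PCR with capillary electrophoresis fluorescence after a 24 h chemical exposure of HepG2 cells transiently transfected with multiple cis-element reporter units. Gain or loss fitted against DMSO.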

The nature of test [2]: ATG_ISRE_CIS: Attagene CIS-FACTORIAL HepG2 Assay for human Interferon Regulatory Factor 1 (IRF1) binding to an Interferon-Stimulated Response Element (ISRE) (AID 2282948). To be noted: HepG2 ISRE cis-reporter (Attagene), mRNA transcription readout; actives raise or lower the signal. Put shortly:
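Endogenous transcription factor activity read as reporter transcript abundance via RT-PCR and capillary electrophoresis. HepG2 cells transiently transfected, 24 h chemical exposure. Gain or loss fitted against DMSO baseline.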

Test [3] is described as follows: ATG_M_32_CIS: Attagene CIS-FACTORIAL HepG2 Assay for M32 Transcription Factor (Internal Marker) (AID 2282949).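 Further: background control marker of the multiplexed CIS panel rather than a real target.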 The following applies: HepG2 Attagene cis-factorial M32 reporter, mRNA; actives raise or lower the signal. Put shortly: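 HepG2 human liver cells transiently transfected with cis-promoter-driven multiple reporter transcription units, dosed 24 h. Reporter mRNA quantified by RT-PCR, FAM-labelled primer extension, HpaI digest and capillary electrophoresis; bidirectional fit versus DMSO baseline.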

The nature of test [4]: ATG_M_06_CIS: Attagene CIS-FACTORIAL HepG2 Assay for M06 Transcription Factor (Internal Marker) (AID 2282950). The following applies: HepG2 Attagene CIS-FACTORIAL M06 internal marker reporter; actives raise or lower the signal. Put shortly: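 Serves as a background control readout. Transfected HepG2 exposed to compounds for 24 h, then reporter transcripts quantified by fluorescent RT-PCR and capillary electrophoresis. Both directions fitted against DMSO baseline.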

For test [5], the target named is Hypoxia-inducible factor 1-alpha (Homo sapiens) (UniProt Q16665). Kind of test: ATG_HIF1a_CIS: Attagene CIS-FACTORIAL HepG2 Assay for human Hypoxia Inducible Factor 1 (HIF1A) (AID 2282951). To be noted: HepG2 Attagene cis-factorial HIF1a reporter transcription; actives raise or lower the signal. Put shortly: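 Measures endogenous transcription-factor activity through cis-regulated reporter mRNA in HepG2. Cells dosed 24 h; transcripts quantified by RT-PCR with 6-FAM-labelled products separated by capillary electrophoresis; DMSO serves as negative control.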
Chain of Hypoxia-inducible factor 1-alpha (Homo sapiens) (Q16665 whole entry, looked up): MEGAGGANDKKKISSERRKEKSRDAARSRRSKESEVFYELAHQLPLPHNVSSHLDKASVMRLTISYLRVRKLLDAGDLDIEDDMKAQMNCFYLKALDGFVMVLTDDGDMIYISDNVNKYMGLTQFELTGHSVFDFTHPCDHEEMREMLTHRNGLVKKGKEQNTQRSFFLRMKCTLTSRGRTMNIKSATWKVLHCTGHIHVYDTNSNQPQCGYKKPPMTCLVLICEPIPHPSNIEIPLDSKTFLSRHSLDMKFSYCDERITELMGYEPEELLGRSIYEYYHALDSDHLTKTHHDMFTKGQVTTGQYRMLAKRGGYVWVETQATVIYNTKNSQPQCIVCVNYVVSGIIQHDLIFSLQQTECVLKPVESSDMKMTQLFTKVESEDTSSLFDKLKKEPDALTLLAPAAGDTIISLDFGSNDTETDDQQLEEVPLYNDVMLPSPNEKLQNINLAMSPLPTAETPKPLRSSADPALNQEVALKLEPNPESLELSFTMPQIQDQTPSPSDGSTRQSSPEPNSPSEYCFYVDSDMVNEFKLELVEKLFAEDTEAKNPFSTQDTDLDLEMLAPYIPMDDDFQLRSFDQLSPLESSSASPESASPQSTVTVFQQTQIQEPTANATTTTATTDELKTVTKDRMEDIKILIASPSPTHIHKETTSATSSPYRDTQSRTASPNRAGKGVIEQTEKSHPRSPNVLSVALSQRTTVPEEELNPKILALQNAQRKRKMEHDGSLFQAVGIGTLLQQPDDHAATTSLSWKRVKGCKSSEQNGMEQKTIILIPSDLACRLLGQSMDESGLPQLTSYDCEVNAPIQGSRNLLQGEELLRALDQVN

Test [6] concerns the target Hepatocyte nuclear factor 6 (Homo sapiens) (UniProt Q9UBC0). Kind of test: ATG_HNF6_CIS: Attagene CIS-FACTORIAL HepG2 Assay for human Hepatocyte Nuclear Factor 6 (HNF6) (AID 2282952). To be noted: HepG2 Attagene cis-factorial HNF6 reporter transcription; actives raise or lower the signal. Put shortly: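 First, HepG2 cells were transfected with the multiplexed cis reporter library and dosed with chemical for 24 h. Next, RNA was reverse-transcribed, PCR-amplified and fluorescently labelled. Finally, HpaI-digested fragments were read by capillary electrophoresis.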

The target of test [7] is Heat shock factor protein 1 (Homo sapiens) (UniProt Q00613). Kind of test: ATG_HSE_CIS: Attagene CIS-FACTORIAL HepG2 Assay for human Heat Shock Transcription Factor 1 (HSE) (AID 2282953). The following applies: HepG2 HSE cis-reporter, Attagene RNA transcription; actives raise or lower the signal. Put shortly: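 Endogenous transcription factor activity in transiently transfected HepG2, read as reporter mRNA by RT-PCR with fluorescent capillary electrophoresis after 24 h. Gain or loss of signal fitted versus DMSO baseline.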
Chain of Heat shock factor protein 1 (Homo sapiens) (Q00613 whole entry, looked up): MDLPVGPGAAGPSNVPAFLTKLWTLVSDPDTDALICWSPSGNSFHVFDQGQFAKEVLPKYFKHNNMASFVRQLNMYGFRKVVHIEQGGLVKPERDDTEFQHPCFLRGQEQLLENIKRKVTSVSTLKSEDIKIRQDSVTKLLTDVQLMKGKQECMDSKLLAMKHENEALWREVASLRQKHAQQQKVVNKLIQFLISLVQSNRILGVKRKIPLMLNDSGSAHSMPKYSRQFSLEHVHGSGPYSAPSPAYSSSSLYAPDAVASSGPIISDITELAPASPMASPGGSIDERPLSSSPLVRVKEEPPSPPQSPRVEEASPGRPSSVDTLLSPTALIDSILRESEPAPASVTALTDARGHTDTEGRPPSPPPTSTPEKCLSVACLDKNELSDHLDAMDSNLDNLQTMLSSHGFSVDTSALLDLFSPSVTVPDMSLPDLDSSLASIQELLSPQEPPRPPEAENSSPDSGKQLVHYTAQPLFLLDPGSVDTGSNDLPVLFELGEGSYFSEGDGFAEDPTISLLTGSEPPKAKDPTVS

Test [8] is described as follows: ATG_MRE_CIS: Attagene CIS-FACTORIAL HepG2 Assay for human Metal Responsive Element (MRE) (AID 2282954). The following applies: HepG2 MRE cis-reporter transcription, Attagene multiplex; actives raise or lower the signal. Put shortly: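 Endogenous MRE-dependent transcription read as reporter mRNA in transiently transfected human HepG2 cells at 24 h. RNA reverse-transcribed, PCR-amplified, labelled and resolved by capillary electrophoresis; gain or loss relative to DMSO.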

Test [9] in a line: ATG_PBREM_CIS: Attagene CIS-FACTORIAL HepG2 Assay for human Phenobarbital-responsive Enhancer Module (PBREM) (AID 2282955). The following applies: HepG2 PBREM cis-reporter, Attagene multiplexed transcription; actives raise or lower the signal. Put shortly:
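Fluorescence of labelled reporter cDNA fragments, resolved by capillary electrophoresis, gives mRNA induction in transfected HepG2 cells treated for 24 h; DMSO serves as negative control and baseline.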

For test [10], the target named is Paired box protein Pax-6 (Homo sapiens) (UniProt P26367). Nature of the test: ATG_Pax6_CIS: Attagene CIS-FACTORIAL HepG2 Assay for human Paired Box 6 (PAX6) (AID 2282956). The following applies: HepG2 CIS-FACTORIAL PAX6 reporter transcription, RNA readout; actives raise or lower the signal. Put shortly: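 Read-out is reporter transcript level, measured by RT-PCR with fluorescent primer extension and capillary electrophoresis after 24 h dosing of transfected HepG2 cells. Activity in either direction fitted relative to DMSO control.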
Chain of Paired box protein Pax-6 (Homo sapiens) (P26367 whole entry, looked up): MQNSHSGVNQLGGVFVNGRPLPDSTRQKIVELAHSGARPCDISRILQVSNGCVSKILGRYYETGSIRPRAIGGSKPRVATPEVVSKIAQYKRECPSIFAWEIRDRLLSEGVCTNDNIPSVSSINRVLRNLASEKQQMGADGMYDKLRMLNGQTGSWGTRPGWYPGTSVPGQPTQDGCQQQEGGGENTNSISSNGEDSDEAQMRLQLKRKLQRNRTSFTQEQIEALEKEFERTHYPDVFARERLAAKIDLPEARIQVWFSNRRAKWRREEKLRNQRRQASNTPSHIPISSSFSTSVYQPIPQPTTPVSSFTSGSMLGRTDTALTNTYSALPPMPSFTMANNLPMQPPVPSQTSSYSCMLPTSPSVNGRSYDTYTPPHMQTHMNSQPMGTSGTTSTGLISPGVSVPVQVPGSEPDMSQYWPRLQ

Test [11] is described as follows: ATG_PXRE_CIS: Attagene CIS-FACTORIAL HepG2 Assay for human Pregnane X Receptor Element (PXRE) (AID 2282957). The following applies: HepG2 Attagene CIS-FACTORIAL PXRE reporter, mRNA; actives raise or lower the signal. Put shortly:
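After a 24 h chemical incubation, total RNA from transfected HepG2 cells was reverse-transcribed and reporter cDNA amplified, FAM-labeled, HpaI-digested and sized by capillary electrophoresis. DMSO served as baseline for bidirectional curve fitting.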

Test [12] can be described thus: ATG_PPRE_CIS: Attagene CIS-FACTORIAL HepG2 Assay for human Peroxisome Proliferator-activated Response Element (PPRE) (AID 2282958). To be noted: HepG2 PPRE cis-element reporter, Attagene transcription factor profiling; actives raise or lower the signal. A digest of the protocol: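 Cells are first transfected transiently with the multiplexed reporter library, then dosed for 24 h. Total RNA is reverse-transcribed, amplified, fluorescently end-labeled and HpaI-cut before capillary electrophoresis; activity is fitted bidirectionally against DMSO controls.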

Test [13] in a line: ATG_RORE_CIS: Attagene CIS-FACTORIAL HepG2 Assay for human RAR-related Orphan Receptor Element (RORE) (AID 2282959). To be noted: HepG2 Attagene cis-factorial RORE reporter, mRNA; actives raise or lower the signal. A digest of the protocol: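 Cells were HepG2 carrying transfected cis-regulated reporter constructs, dosed for 24 hours. Total RNA was reverse-transcribed and reporter cDNA amplified, fluorescently labeled and sized by capillary electrophoresis. Activity was fitted bidirectionally relative to DMSO.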

The nature of test [14]: ATG_Sox_CIS: Attagene CIS-FACTORIAL HepG2 Assay for human SRY-box transcription factor (SOX) (AID 2282960). The following applies: HepG2 Attagene cis-factorial SOX reporter, mRNA; actives raise or lower the signal. A digest of the protocol:
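Transient MRTU transfection of HepG2; 24 h compound incubation; TriZol RNA, oligo(dT) RT, PCR, 6-FAM primer extension, HpaI cut, CE. Bidirectional fit, DMSO = baseline.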

Test [15] has as its target Transcription factor Sp1 (Homo sapiens) (UniProt P08047). Nature of the test: ATG_Sp1_CIS: Attagene CIS-FACTORIAL HepG2 Assay for human Specificity Protein 1 (Sp1) (AID 2282961). To be noted: HepG2 Sp1 cis-reporter transcription, actives raise or lower the signal. Put shortly:
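Endogenous Sp1 activity was gauged in human liver HepG2 cells bearing transfected reporter units under a cis-regulating promoter. After 24 h dosing, reporter mRNA was quantified by RT-PCR with capillary electrophoresis, and activity fitted bidirectionally versus DMSO.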

The nature of test [16]: ATG_SREBP_CIS: Attagene CIS-FACTORIAL HepG2 Assay for human Sterol Regulatory Element Binding (SREBP) (AID 2282962). To be noted: HepG2 Attagene cis-factorial SREBP reporter, mRNA; actives raise or lower the signal. Put shortly:
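Endogenous SREBP activity read as cis-element-driven reporter transcript in transiently transfected HepG2, 24 h post-dosing; quantified via RT-PCR plus capillary electrophoresis of fluorescent fragments. Gain or loss of signal fitted relative to DMSO baseline.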

Test [17] deals with Signal transducer and activator of transcription 3 (Homo sapiens) (UniProt P40763). Kind of test: ATG_STAT3_CIS: Attagene CIS-FACTORIAL HepG2 Assay for human Signal Transducer and Activator of Transcription 3 (STAT3) (AID 2282963). To be noted: HepG2, Attagene cis-factorial STAT3 reporter transcription; actives raise or lower the signal. Put shortly:
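Readout is reporter transcript quantified by RT-PCR and capillary electrophoresis, with 6-FAM primer extension and HpaI digestion. Total RNA is taken 24 h after dosing transiently transfected HepG2 carrying cis-regulated reporter units. Bidirectional fit against DMSO.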

The nature of test [18]: ATG_TCF_b_cat_CIS: Attagene CIS-FACTORIAL HepG2 Assay for human T-Cell-Factor with beta-catenin (TCF/b-cat) (AID 2282965). To be noted: HepG2 TCF/beta-catenin cis-reporter transcription, actives raise or lower the signal. A digest of the protocol:
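Measured: reporter mRNA in HepG2 transiently transfected with cis-promoter reporter units, 24 h after chemical addition. Fitting was bidirectional, DMSO as negative control.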

Test [19] in a line: ATG_TA_CIS: Attagene CIS-FACTORIAL HepG2 Assay for human TA Basal Promoter (AID 2282964). The following applies: HepG2 Attagene CIS-factorial TA basal promoter reporter; actives raise or lower the signal. A digest of the protocol:
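Background-control readout: TA basal promoter reporter mRNA, fitted in both directions relative to DMSO. Measured by RT-PCR and capillary electrophoresis 24 hours after treating HepG2 human liver cells transiently carrying multiplexed cis-regulated reporter constructs.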

Structures are written as SMILES. Activity calls are given as the source filed them. How the source made its calls: active means hit-call score of the fitted dose curve at least 0.9, where 1 is the maximum; inactive means score below 0.9.

Outcome and AC50 data for 8 compounds are collected here from PubChem BioAssay (EPA / NIEHS).

Chain of Transcription factor Sp1 (Homo sapiens) (P08047 whole entry, looked up): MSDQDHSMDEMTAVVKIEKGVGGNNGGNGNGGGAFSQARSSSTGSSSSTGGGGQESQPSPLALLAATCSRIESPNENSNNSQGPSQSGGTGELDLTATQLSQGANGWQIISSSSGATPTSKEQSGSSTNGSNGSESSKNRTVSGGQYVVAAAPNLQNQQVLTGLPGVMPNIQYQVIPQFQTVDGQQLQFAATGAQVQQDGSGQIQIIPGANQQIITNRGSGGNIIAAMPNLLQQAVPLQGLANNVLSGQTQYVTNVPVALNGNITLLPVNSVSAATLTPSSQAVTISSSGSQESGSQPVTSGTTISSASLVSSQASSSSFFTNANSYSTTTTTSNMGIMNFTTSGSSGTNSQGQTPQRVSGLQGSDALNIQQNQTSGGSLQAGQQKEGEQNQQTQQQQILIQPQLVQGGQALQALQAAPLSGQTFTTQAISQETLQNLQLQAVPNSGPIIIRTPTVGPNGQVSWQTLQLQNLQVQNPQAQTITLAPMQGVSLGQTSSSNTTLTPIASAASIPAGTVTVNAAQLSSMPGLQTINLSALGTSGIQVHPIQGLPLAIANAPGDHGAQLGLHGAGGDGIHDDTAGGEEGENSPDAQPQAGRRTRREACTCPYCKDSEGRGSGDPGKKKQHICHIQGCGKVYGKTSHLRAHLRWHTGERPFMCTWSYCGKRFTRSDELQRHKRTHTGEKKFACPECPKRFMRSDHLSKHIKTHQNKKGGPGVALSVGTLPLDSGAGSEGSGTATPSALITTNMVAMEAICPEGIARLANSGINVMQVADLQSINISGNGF
Chain of Hepatocyte nuclear factor 6 (Homo sapiens) (Q9UBC0 whole entry, looked up, the tested form may be a part): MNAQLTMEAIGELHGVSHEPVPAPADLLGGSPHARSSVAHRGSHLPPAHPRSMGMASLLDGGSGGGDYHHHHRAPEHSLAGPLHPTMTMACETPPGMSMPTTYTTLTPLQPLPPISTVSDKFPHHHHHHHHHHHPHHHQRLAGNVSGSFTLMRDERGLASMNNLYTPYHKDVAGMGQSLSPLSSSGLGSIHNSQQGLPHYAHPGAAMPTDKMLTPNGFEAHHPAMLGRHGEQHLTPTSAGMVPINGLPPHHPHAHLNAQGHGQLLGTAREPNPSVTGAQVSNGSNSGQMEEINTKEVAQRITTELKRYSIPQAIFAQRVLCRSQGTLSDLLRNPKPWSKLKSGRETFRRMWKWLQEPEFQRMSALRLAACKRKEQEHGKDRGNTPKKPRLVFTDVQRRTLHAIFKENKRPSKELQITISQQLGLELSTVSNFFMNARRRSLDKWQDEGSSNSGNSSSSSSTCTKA
Chain of Signal transducer and activator of transcription 3 (Homo sapiens) (P40763 whole entry, looked up): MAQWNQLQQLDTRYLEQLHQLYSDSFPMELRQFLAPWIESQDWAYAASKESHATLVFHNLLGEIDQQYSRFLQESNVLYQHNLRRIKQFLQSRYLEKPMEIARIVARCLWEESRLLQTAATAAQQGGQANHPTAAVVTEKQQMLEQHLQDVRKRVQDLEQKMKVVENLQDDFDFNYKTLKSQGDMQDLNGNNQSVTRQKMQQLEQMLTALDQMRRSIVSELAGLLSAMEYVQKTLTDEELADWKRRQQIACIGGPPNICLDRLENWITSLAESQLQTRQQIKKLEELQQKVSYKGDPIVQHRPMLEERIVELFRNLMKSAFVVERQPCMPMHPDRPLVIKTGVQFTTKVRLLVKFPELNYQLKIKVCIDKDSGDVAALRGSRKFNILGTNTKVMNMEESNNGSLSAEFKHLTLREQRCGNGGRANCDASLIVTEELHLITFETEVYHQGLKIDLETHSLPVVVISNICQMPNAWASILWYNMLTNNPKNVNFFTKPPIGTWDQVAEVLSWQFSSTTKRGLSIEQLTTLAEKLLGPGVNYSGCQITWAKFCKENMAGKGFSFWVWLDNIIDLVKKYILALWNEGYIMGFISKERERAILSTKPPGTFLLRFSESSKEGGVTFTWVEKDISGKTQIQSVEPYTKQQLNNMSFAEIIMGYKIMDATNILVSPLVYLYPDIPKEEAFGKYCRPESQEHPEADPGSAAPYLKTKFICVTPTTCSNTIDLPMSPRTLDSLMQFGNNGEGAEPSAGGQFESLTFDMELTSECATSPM

Consider `ClCCCl`, for which the compound was called inactive in [1], in [2], in test [3], in [4], in test [5] and in test [6]. Further, the call in [7], in [8], in test [9], in test [10], in [11] and in [12] was inactive. For the same compound, the outcome in [13], in test [14], in [15], in [16], in test [17] and in [18] was inactive.
Broadly, the AC50 is the midpoint of the concentration-response curve, whichever way the signal moves. Regarding `COc1cc(C)cc(O)c1`, the compound was classed as inactive in test [1], in test [2], in test [3], in [4], in test [5] and in test [6]. The outcome in test [7], in [8], in test [10], in test [12], in test [13] and in test [14] was inactive. In addition, the call in test [15], in [16], in [17], in test [19] and in test [18] was inactive. For the same compound, in test [11], the AC50 is 20.5 µM (active).
As to `COc1cc(C=O)ccc1OC(=O)C(C)C`, the compound was called inactive in test [1], in test [2], in test [3], in test [4], in [5] and in test [6]. The result in [7], in test [8], in test [10], in test [11], in test [12] and in [13] was inactive. Besides, the outcome in test [14], in test [15], in test [16], in test [17], in [19] and in [18] was inactive.
Take `O=[N+]([O-])c1ccc(C=Cc2ccc([N+](=O)[O-])cc2S(=O)(=O)O)c(S(=O)(=O)O)c1`: the compound was classed as inactive in [1], in test [2], in [3], in test [4], in [5] and in test [6]. Also, the result in [7], in test [8], in test [9], in [10], in test [11] and in test [13] was inactive. Besides, the compound was called inactive in test [14], in test [15], in test [16], in [17] and in test [19].
As for `CCCCCCCCC`, the compound was classed as inactive in [1], in test [2], in test [3], in test [4], in [5] and in [6]. Moreover, the compound was called inactive in test [7], in test [8], in test [9], in test [10], in test [11] and in test [12]. Moreover, the call in test [13], in [14], in test [16], in [17], in [19] and in test [18] was inactive.
Take `CCCCCCCCCC=O`: the compound was called inactive in test [1], in test [2], in test [3], in test [4], in test [6] and in test [7]. Also, the call in [8], in test [10], in [11], in test [13], in [14] and in [15] was inactive. For the same compound, the compound was called inactive in [16], in test [17], in test [19] and in test [18]. In addition, the half-maximal activity concentration (AC50) is 19.8 µM (active) in test [5] and 46.1 µM (active) in [12].
With `COC(=O)OC`, the call in test [1], in [2], in [3], in test [4], in test [5] and in [6] was inactive. Further, the compound was called inactive in test [7], in test [8], in test [9], in [10], in [11] and in test [12]. The call in test [13], in test [14], in test [15], in test [16], in test [17] and in test [19] was inactive. Further, in [18], the result was inactive.
For the compound `O=S(=O)(O)c1cccc2c(S(=O)(=O)O)cccc12`, the call in test [1], in test [2], in test [3], in [4], in test [5] and in [6] was inactive. Moreover, the call in test [7], in test [8], in test [9], in test [10], in [11] and in test [14] was inactive. Besides, the result in [15], in [16], in test [17], in test [19] and in test [18] was inactive.
